In the supplement of paper PMC7156485:
± gives the standard deviation of the averaged measurements.

Tests used:
Settings in all cases: concentration: 10 µM; 24 h
HCC1569 [1] = assay: cell number relative to DMSO (% of DMSO); higher = more cells (less growth inhibition / toxicity)
In short: (§1)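 Cells were seeded at 800 per well in 384-well plates with RPMI containing 10% FBS; both HCC1569 and TDF lines were used. Compounds were added at 10 µM for 24 h at 37 °C, in triplicate, before fixation in 3.7% formaldehyde and staining with a rabbit anti-H1.0 antibody, an AlexaFluor 647 secondary and DAPI. H1.0 nuclear intensity or cell number is reported as percent of the plate control using the median of replicates, and HCC1569 values were smoothed for positional effects.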

TDF [2] = assay: as above
In short: as §1

TDF [3] = assay: H1.0 immunofluorescence intensity relative to DMSO (% of DMSO); higher = stronger H1.0 induction, active = 120 or more
In short: as §1

HCC1569 [4] = assay: H1.0 immunofluorescence intensity relative to DMSO (% of DMSO); higher = stronger H1.0 induction, active = 140 or more
In short: as §1
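Wherever H1.0 immunofluorescence intensity relative to DMSO is given: TDF is a line of transformed human dermal fibroblasts of mesenchymal origin.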
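Wherever cell number relative to DMSO is given: TDF denotes transformed human dermal fibroblasts of mesenchymal origin.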

Structure (SMILES): NC(=S)NN=Cc1ncccc1N [3-amino-2-pyridinecarbaldehyde thiosemicarbazone]
- cell number (HCC1569 [1]): 77.2
- cell number (TDF [2]): 41.7
- H1.0 immunofluorescence intensity (TDF [3]): 113 (inactive)
- H1.0 immunofluorescence intensity (HCC1569 [4]): 99.1 (inactive)

Structure (SMILES): NC(=O)OCC(COC(N)=O)c1ccccc1 [Felbamate]
- cell number (HCC1569 [1]): 111 ± 15
- cell number (TDF [2]): 109 ± 1.2
- H1.0 immunofluorescence intensity (TDF [3]): 97 (inactive)
- H1.0 immunofluorescence intensity (HCC1569 [4]): 93.1 (inactive)

Structure (SMILES): COc1ccccc1OCCNCC(O)COc1cccc2[nH]c3ccccc3c12 (stereo not drawn) [Carvedilol]
- cell number (HCC1569 [1]): 92.6 ± 15
- cell number (TDF [2]): 104 ± 4.5
- H1.0 immunofluorescence intensity (TDF [3]): 99.3 (inactive)
- H1.0 immunofluorescence intensity (HCC1569 [4]): 106 (inactive)

Structure (SMILES): C=C1C(=CC=C2CCCC3(C)C2CCC3C(C)C=CC(O)C2CC2)CC(O)CC1O (stereo not drawn) [Calcipotriene]
- cell number (HCC1569 [1]): 97.8
- cell number (TDF [2]): 109
- H1.0 immunofluorescence intensity (TDF [3]): 91.9 (inactive)
- H1.0 immunofluorescence intensity (HCC1569 [4]): 115 (inactive)

Structure (SMILES): COC1C(OC(=O)C=CC=CC=CC=CC(=O)O)CCC2(CO2)C1C1(C)OC1CC=C(C)C (stereo not drawn) [Fumagillin]
- cell number (HCC1569 [1]): 104 ± 1.1
- cell number (TDF [2]): 98.7 ± 8.4
- H1.0 immunofluorescence intensity (TDF [3]): 98.9 (inactive)
- H1.0 immunofluorescence intensity (HCC1569 [4]): 91.2 (inactive)

Structure (SMILES): CNCCCN1c2ccccc2CCc2ccccc21.Cl [Desipramine hydrochloride]
- cell number (HCC1569 [1]): 102
- cell number (TDF [2]): 97.5
- H1.0 immunofluorescence intensity (TDF [3]): 98.7 (inactive)
- H1.0 immunofluorescence intensity (HCC1569 [4]): 92.6 (inactive)

Structure (SMILES): CCC(CO)Nc1nc(NCc2ccccc2)c2ncn(C(C)C)c2n1 (stereo not drawn) [Roscovitine]
- cell number (HCC1569 [1]): 93.4
- cell number (TDF [2]): 99
- H1.0 immunofluorescence intensity (TDF [3]): 93.9 (inactive)
- H1.0 immunofluorescence intensity (HCC1569 [4]): 103 (inactive)

Structure (SMILES): COc1c2ccoc2cc2oc(=O)ccc12 [Bergapten]
- cell number (HCC1569 [1]): 97.8
- cell number (TDF [2]): 94
- H1.0 immunofluorescence intensity (TDF [3]): 102 (inactive)
- H1.0 immunofluorescence intensity (HCC1569 [4]): 99.9 (inactive)

Structure (SMILES): Cc1ccc(-c2ncc(Cl)cc2-c2ccc(S(C)(=O)=O)cc2)cn1 [Etoricoxib]
- cell number (HCC1569 [1]): 106
- cell number (TDF [2]): 97.1
- H1.0 immunofluorescence intensity (TDF [3]): 101 (inactive)
- H1.0 immunofluorescence intensity (HCC1569 [4]): 92.2 (inactive)

Structure (SMILES): CCCCCCCCCCCCCCCCOP(=O)([O-])OCC[N+](C)(C)C [Miltefosine]
- cell number (HCC1569 [1]): 97.1
- cell number (TDF [2]): 109
- H1.0 immunofluorescence intensity (TDF [3]): 92.7 (inactive)
- H1.0 immunofluorescence intensity (HCC1569 [4]): 113 (inactive)

Structure (SMILES): O=C(O)c1cc(-c2ccc(F)cc2F)ccc1O [Diflunisal]
- cell number (HCC1569 [1]): 102
- cell number (TDF [2]): 100
- H1.0 immunofluorescence intensity (TDF [3]): 96.1 (inactive)
- H1.0 immunofluorescence intensity (HCC1569 [4]): 115 (inactive)

Structure (SMILES): O=C(Nc1ccccc1C(=O)Nc1ccc(CCO)cc1)c1ccc([N+](=O)[O-])cc1 [N-(4-(2-hydroxyethyl)phenyl)-2-(4-nitrobenzamido)benzamide]
- cell number (HCC1569 [1]): 82.4
- cell number (TDF [2]): 90.9
- H1.0 immunofluorescence intensity (TDF [3]): 101 (inactive)
- H1.0 immunofluorescence intensity (HCC1569 [4]): 144 (active)

Structure (SMILES): COc1ccc2cc1Oc1ccc(cc1)CC1c3c(cc4c(c3Oc3cc5c(cc3OC)CCN(C)C5C2)OCO4)CCN1C (stereo not drawn) [Cepharanthine]
- cell number (HCC1569 [1]): 95.3
- cell number (TDF [2]): 83
- H1.0 immunofluorescence intensity (TDF [3]): 108 (inactive)
- H1.0 immunofluorescence intensity (HCC1569 [4]): 129 (inactive)

Structure (SMILES): O=C1CCCC(=O)C1C(=O)c1ccc(C(F)(F)F)cc1[N+](=O)[O-] [2-[2-nitro-4-(trifluoromethyl)benzoyl]-1,3-cyclohexanedione]
- cell number (HCC1569 [1]): 96.1
- cell number (TDF [2]): 104
- H1.0 immunofluorescence intensity (TDF [3]): 99.8 (inactive)
- H1.0 immunofluorescence intensity (HCC1569 [4]): 101 (inactive)

Structure (SMILES): Cl.O.O.c1ccc2c(c1)CN1CCCC1=N2 [Desoxypeganine]
- cell number (HCC1569 [1]): 101
- cell number (TDF [2]): 109
- H1.0 immunofluorescence intensity (TDF [3]): 89.6 (inactive)
- H1.0 immunofluorescence intensity (HCC1569 [4]): 86.8 (inactive)

Structure (SMILES): Cc1c(C)c2c(c(C)c1O)CCC(C)(COc1ccc(CC3SC(=O)NC3=O)cc1)O2 (stereo not drawn) [Troglitazone]
- cell number (HCC1569 [1]): 99.8
- cell number (TDF [2]): 93.8
- H1.0 immunofluorescence intensity (TDF [3]): 101 (inactive)
- H1.0 immunofluorescence intensity (HCC1569 [4]): 103 (inactive)

Structure (SMILES): Nc1nc2ccc(Cl)cc2n2c(-c3ccccc3)nnc12 [8-chloro-1-phenyl[1,2,4]triazolo[4,3-a]quinoxalin-4-ylamine]
- cell number (HCC1569 [1]): 104
- cell number (TDF [2]): 102
- H1.0 immunofluorescence intensity (TDF [3]): 93.9 (inactive)
- H1.0 immunofluorescence intensity (HCC1569 [4]): 99 (inactive)
